About 83,000 compounds went through this panel and 20% of them were active in at least one assay; those are over-represented in the sample as a whole.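 Activity criterion: percent growth below 10, measured after cells in 96-well plates were exposed to a single compound concentration for 48 hours.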 Values without a mark were called inactive. The source made the active and inactive calls.
These compounds were tested on OVCAR-5 ovarian (assay: NCI-60 one-dose screen, 48 h (100 = growth as untreated, 0 = no growth, -100 = all killed)). Settings: 10 µM.
`CCN(CC)CCNc1ccc(CO)c2oc3cc(Cl)ccc3c(=O)c12` showed a growth of 104%.
`N#Cc1c(C#N)c(SSc2c(C#N)c(C#N)c(N)n2-c2ccccc2)n(-c2ccccc2)c1N` was tested, and the growth was 91.8%.
Work on `Cc1ccc(-c2nc(/C=C3/C(=O)N(C)c4ccc(F)cc43)c3ccccn23)cc1` yielded a growth of 106%.
`CCN(CC)CCSCCCNc1c2ccc(Cl)cc2nc2ccc(OC)cc12` was tested, and the growth was -16.7% (active).
`CN1CC[C@@H](c2c(O)cc(O)c3c(=O)cc(-c4ccccc4Cl)oc23)[C@@H](O)C1` was tested, and the growth was 16.4%.
`CCc1ccc2c(c1)N(CCO)C1=C(C(=O)OC1)C2c1ccccc1` (stereo not given) was tested, and the growth was 93.9%.
With `Cc1cccc2c(NCCN(C)C)c3cccc(C(=O)NCCN(C)C)c3nc12` the growth was 26.1%.
`CCCN(CCC)CCC(O)c1cc2c(c3ccccc13)CCCC2` (stereo not given) was tested, and the growth was 84.9%.
For `Nc1ccn(C2CC(O)C(CO)O2)c(=O)n1` (stereo not given), the growth was 92.4%.
Compound `COc1cccc(C2C3=C(COC3=O)N(CCO)c3cc(OC)ccc32)c1` (stereo not given) has a growth of 27.5%.
`CCCC1(CC(=O)O)OCCc2c1[nH]c1ccccc21` (stereo not given) gave a growth of 88.6%.
`CN(C)C(=S)N/N=C\C=N/NC(=S)N(C)C` showed a growth of 95.2%.
`C=C(NC(=O)C(=C)NC(=O)c1csc(C2=NC3c4csc(n4)C4NC(=O)c5csc(n5)C(C(C)(O)C(C)O)NC(=O)C5CSC(=N5)/C(=C/C)NC(=O)C(C(C)O)NC(=O)c5csc(n5)C3(CC2)NC(=O)C(C)NC(=O)C(=C)NC(=O)C(=C)NC(=O)C(C(C)C)NC2C=Cc3c(C(C)O)cc(nc3C2O)C(=O)OC4C)n1)C(N)=O` (stereo not given) gave a growth of 52.6%.
For `COc1ccc2nc3ccccc3c(NCCNCC(C)O)c2c1` (stereo not given), the growth was 1.61% (active).
`CN(C)CCN1C(=O)c2cccc3cc(N)cc(c23)C1=O` gave a growth of 47.2%.
For `COc1ccc(N2C(=O)C3c4[nH]c5ccc(OCc6ccccc6)cc5c4C4CCC(C(C)C)CC4C3C2=O)cc1` (stereo not given), the growth was 84.4%.
With `CC(C)C[C@H](NC(=O)[C@H](Cc1cccc2ccccc12)NS(=O)(=O)c1cccc2cccnc12)B(O)O` the growth was -57.6% (active).
With `O=C(CC(C(=O)c1ccccc1)N1CCOCC1)c1ccccc1` (stereo not given) the growth was 95.5%.
Work on `CCCCN(CCCC)CCCCCCCCC(O)c1cc2ccccc2c2ccccc12` (stereo not given) yielded a growth of 74.8%.
In the case of `O=C(CCCCCCC(=O)Nc1cccnc1)NO`, the growth is reported as 60.8%.
With `COc1ccc2nc3cc(Cl)ccc3c(NCCNCC(C)O)c2c1` (stereo not given) the growth was 24.6%.
With `Clc1cccc(-c2nc(-c3cccs3)no2)c1` the growth was 108%.
For `CCCCCCCCCCCCCCCCCCOCC(COCCOCC[N+]1(CCCCCC(=O)[O-])CCCC1)Oc1ncccn1` (stereo not given), the growth was -0.76% (active).
`CC/C(=N\N=C(/CC)c1ccc(Br)cc1)c1ccc(Br)cc1` gave a growth of 92.4%.
For `Cc1nc2ccc(CN(C)c3ccc(C(=O)N[C@@H](CCC(=O)O)C(=O)O)s3)cc2c(=O)[nH]1`, the growth was 67.6%.
For `CCCCCCCCN(CCCCCCCC)CCCCCCCCCN1CCCc2cc(OC)ccc21`, the growth was 90.9%.
With `C=C(Cl)[C@@](Cl)(CBr)CC[C@@H](Br)C(C)(C)Cl` the growth was -46.3% (active).
In the case of `C[N+](C)(C)c1ncnc2nc[nH]c12`, the growth is reported as 80.3%.
With `COC(=O)[C@@H]1[C@H](O)[C@H](C)[C@H](O)[C@@](C)(O)/C=C\C=C(C)C(=O)Nc2c(C)c(OC(C)=O)c3c(c2O)C(=O)C(C)=C2OCOC(=C23)C(C)=C[C@@](C)(O)[C@H](O)[C@@H](C)[C@H]1OC(C)=O` the growth was 97.7%.

The compounds below were run on OVCAR-4 ovarian in the same assay as above. Settings: 10 µM.
Work on `CCN(CC)CCNc1ccc(CO)c2oc3cc(Cl)ccc3c(=O)c12` yielded a growth of 78.7%.
For `O=C(O)C(SC(C(=O)O)c1ccccc1)c1ccccc1` (stereo not given), the growth was 102%.
`COc1ccc(-c2nc3ccccn3c2-c2nnc(-c3cc(OC)c(OC)c(OC)c3)o2)cc1` gave a growth of 64.8%.
Work on `N#Cc1c(C#N)c(SSc2c(C#N)c(C#N)c(N)n2-c2ccccc2)n(-c2ccccc2)c1N` yielded a growth of 76.8%.
`Cc1ccc(-c2nc(/C=C3/C(=O)N(C)c4ccc(F)cc43)c3ccccn23)cc1` was tested, and the growth was 114%.
`CCN(CC)CCSCCCNc1c2ccc(Cl)cc2nc2ccc(OC)cc12` was tested, and the growth was -34.1% (active).
`CN1CC[C@@H](c2c(O)cc(O)c3c(=O)cc(-c4ccccc4Cl)oc23)[C@@H](O)C1` was tested, and the growth was -26.7% (active).
Work on `NC1=NC(=O)C(c2ccccc2)(c2ccccc2)S1` yielded a growth of 97%.
Compound `CCc1ccc2c(c1)N(CCO)C1=C(C(=O)OC1)C2c1ccccc1` (stereo not given) has a growth of 104%.
`Cc1cccc2c(NCCN(C)C)c3cccc(C(=O)NCCN(C)C)c3nc12` was tested, and the growth was -44% (active).
`CCCN(CCC)CCC(O)c1cc2c(c3ccccc13)CCCC2` (stereo not given) showed a growth of 103%.
`COc1ccc2c(c1)/C(=C\c1c[nH]c3ccc(OC)cc13)C(=O)N2` gave a growth of 57.6%.
Work on `Nc1ccn(C2CC(O)C(CO)O2)c(=O)n1` (stereo not given) yielded a growth of 114%.
With `COc1cccc(C2C3=C(COC3=O)N(CCO)c3cc(OC)ccc32)c1` (stereo not given) the growth was 59.2%.
`C=C(C(=O)c1ccccc1)C(NC(C)(C)C)c1ccccc1` (stereo not given) was tested, and the growth was -13.1% (active).
`CCCC1(CC(=O)O)OCCc2c1[nH]c1ccccc21` (stereo not given) showed a growth of 74%.
`CN(C)C(=S)N/N=C\C=N/NC(=S)N(C)C` was tested, and the growth was -36.5% (active).
`C=C(NC(=O)C(=C)NC(=O)c1csc(C2=NC3c4csc(n4)C4NC(=O)c5csc(n5)C(C(C)(O)C(C)O)NC(=O)C5CSC(=N5)/C(=C/C)NC(=O)C(C(C)O)NC(=O)c5csc(n5)C3(CC2)NC(=O)C(C)NC(=O)C(=C)NC(=O)C(=C)NC(=O)C(C(C)C)NC2C=Cc3c(C(C)O)cc(nc3C2O)C(=O)OC4C)n1)C(N)=O` (stereo not given) was tested, and the growth was 6.53% (active).
Compound `COc1ccc2nc3ccccc3c(NCCNCC(C)O)c2c1` (stereo not given) has a growth of 11.8%.
With `CN(C)CCN1C(=O)c2cccc3cc(N)cc(c23)C1=O` the growth was -5.76% (active).
In the case of `COc1ccc(N2C(=O)C3c4[nH]c5ccc(OCc6ccccc6)cc5c4C4CCC(C(C)C)CC4C3C2=O)cc1` (stereo not given), the growth is reported as 47.7%.
For `O=C(CC(C(=O)c1ccccc1)N1CCOCC1)c1ccccc1` (stereo not given), the growth was 106%.
For `NC(=O)SCC(=O)Nc1ccc(S(N)(=O)=O)cc1`, the growth was 106%.
For `CCCCN(CCCC)CCCCCCCCC(O)c1cc2ccccc2c2ccccc12` (stereo not given), the growth was 46.2%.
In the case of `O=C(CCCCCCC(=O)Nc1cccnc1)NO`, the growth is reported as 16.1%.
`COc1ccc2nc3cc(Cl)ccc3c(NCCNCC(C)O)c2c1` (stereo not given) was tested, and the growth was 37%.
Compound `Clc1cccc(-c2nc(-c3cccs3)no2)c1` has a growth of 65.8%.
`CC/C(=N\N=C(/CC)c1ccc(Br)cc1)c1ccc(Br)cc1` was tested, and the growth was 93.7%.
`O=C1OCC2=C1C(c1ccc(Cl)c(Cl)c1)c1cc3c(cc1N2CCO)OCCO3` (stereo not given) gave a growth of 55.7%.
For `COc1cc2nc(Nc3cccc(NC(C)=O)c3)nc(N)c2cc1OC`, the growth was 107%.
Compound `CCCCCCCCN(CCCCCCCC)CCCCCCCCCN1CCCc2cc(OC)ccc21` has a growth of 78.2%.
`Nc1ncnc2[nH]c(=O)[nH]c12` gave a growth of 96.7%.
Compound `COc1ccc2c(c1)sc1nc(-c3ccccc3)c(-c3cccnc3)n12` has a growth of 88.1%.
`C=C(Cl)[C@@](Cl)(CBr)CC[C@@H](Br)C(C)(C)Cl` was tested, and the growth was -37% (active).
Compound `C[N+](C)(C)c1ncnc2nc[nH]c12` has a growth of 103%.
For `COC(=O)[C@@H]1[C@H](O)[C@H](C)[C@H](O)[C@@](C)(O)/C=C\C=C(C)C(=O)Nc2c(C)c(OC(C)=O)c3c(c2O)C(=O)C(C)=C2OCOC(=C23)C(C)=C[C@@](C)(O)[C@H](O)[C@@H](C)[C@H]1OC(C)=O`, the growth was 117%.

— PubChem BioAssay (NCI)
